Screening results (PubChem)
ALOX12 inh – inhibitors of human 12S-lipoxygenase ALOX12; 580,000 compounds, 1.1% hits; AID 1671190; purified 12hLO, xylenol orange hydroperoxide absorbance; Potency, µM (top dose mostly 108 µM), without a hit: at the highest dose activity change, negative = inhibition, usual class: inhibitors; P18054; further: potency means the concentration at half of the fitted maximal effect
Target sequence (P18054 whole entry, looked up): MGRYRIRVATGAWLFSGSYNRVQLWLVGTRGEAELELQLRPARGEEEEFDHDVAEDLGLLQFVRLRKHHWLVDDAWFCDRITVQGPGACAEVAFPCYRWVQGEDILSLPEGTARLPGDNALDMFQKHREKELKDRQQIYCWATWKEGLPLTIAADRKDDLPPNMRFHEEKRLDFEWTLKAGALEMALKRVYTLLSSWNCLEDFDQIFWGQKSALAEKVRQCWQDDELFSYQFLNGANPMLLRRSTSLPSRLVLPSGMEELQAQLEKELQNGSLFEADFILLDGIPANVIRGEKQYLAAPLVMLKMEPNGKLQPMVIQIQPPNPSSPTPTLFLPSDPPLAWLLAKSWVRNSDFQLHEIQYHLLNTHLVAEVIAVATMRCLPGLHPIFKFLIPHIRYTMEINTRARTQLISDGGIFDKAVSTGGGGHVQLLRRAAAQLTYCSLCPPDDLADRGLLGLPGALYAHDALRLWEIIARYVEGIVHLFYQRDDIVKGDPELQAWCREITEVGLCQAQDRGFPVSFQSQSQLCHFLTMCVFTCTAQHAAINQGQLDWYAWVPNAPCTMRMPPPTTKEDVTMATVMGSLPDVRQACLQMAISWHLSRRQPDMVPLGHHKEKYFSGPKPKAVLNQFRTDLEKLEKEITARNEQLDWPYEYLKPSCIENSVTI
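Hydroperoxide product was detected by ferrous iron/xylenol orange as the 573 to 405 nm absorbance ratio. Arachidonic acid at 40 uM (final) was turned over for 30 min at room temperature by 150 nM human 12hLO, pH 7.0 Hepes buffer, after 15 min compound preincubation.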
HT1080 IDH1KD tx – kills HT-1080 cells with IDH1 knockdown; HT-1080 IDH1 knockdown viability, ATP luminescence, 48 h; Potency, µM (top dose mostly 46.1 µM), for the others: top-dose activity, negative = toxicity, actives largely listed as cytotoxic; 360,000 compounds, 2% hits; AID 686971;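 further: potency means the concentration at half of the fitted maximal effect; 0% = DMSO wells and -100% = cell-free medium wells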
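CellTiter-Glo luminescence after 48 h compound exposure at 37 degrees C of IDH1-knockdown HT-1080 cells in 5% FBS RPMI. %Activity scaled between DMSO wells and cell-free media wells, with curves fitted and assigned curve classes.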
HT1080NT lethal – kills 2HG-producing HT-1080-NT fibrosarcoma cells; HT-1080-NT fibrosarcoma viability, CellTiter-Glo ATP luminescence, 48 h; 360,000 compounds, 1.6% hits; Potency, µM (doses to about 46.1 µM), for inactives: at the highest dose activity, negative = less viability, usual class: cytotoxic;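 further: NT is the 2HG producing partner of a matched IDH1 knockdown line; potency means the concentration at half of the fitted maximal effect; 0% = DMSO-treated cells and -100% = media-only wells without cells; nearly all actives have a fitted effect of over 55% in size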
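Read-out is CellTiter-Glo luminescence after 10 minutes at room temperature, following 48 hours' compound treatment of HT-1080-NT cells (750 cells/well, RPMI, 5% FBS, 37 degrees C).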
DT40 TDP1 CPT – growth inhibition of DT40 Tdp1-/-;hTDP1 cells with camptothecin (screen for TDP1 inhibitors); chicken DT40 Tdp1-/-;hTDP1 cells + 20 nM CPT, ATP luminescence, 48 h; Potency, µM (highest dose often 46.2 µM), for the others: at the highest dose activity change, negative = growth inhibition, actives largely listed as inhibitors; 420,000 compounds, 12% hits; further: potency means the concentration at half of the fitted maximal effect; nearly all actives have a fitted effect of over 55% in size
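Chicken DT40 Tdp1-/- cells complemented with human TDP1, 400 cells/well, exposed to compounds plus 20 nM camptothecin for at least 48 h at 37 C; viability read as ATP content by CellTiter-Glo luminescence.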
DT40 TDP1 no CPT – qHTS for Inhibitors of human tyrosyl-DNA phosphodiesterase 1 (TDP1): qHTS in cells in absence of CPT; Potency, µM (titrated, usually from 46.2 µM), inactives show at the top dose activity change, negative = growth inhibition, hits mostly inhibitors; 420,000 compounds, 15% hits; DT40 Tdp1-/- hTDP1 cells, no CPT, ATP luminescence, 48 h; further: potency means the concentration at half of the fitted maximal effect; nearly all actives have a fitted effect of over 55% in size
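Compound effects on proliferation are scored in DT40 Tdp1-/-;hTDP1 cells in the absence of CPT. ATP levels (CellTiter-Glo luminescence) are recorded after a ≥48 hr, 37 °C incubation.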
IL-1B inflam inh – blocks inflammasome-driven IL-1 beta release; THP-1 LPS/ATP IL-1B secretion, AlphaLISA, 16 h; hits give low values; 360,000 compounds, 4.7% hits; activity change, % at 57.5 µM; AID 743279; in the data active means activity change below about -50%; inconclusive means mostly about -30% to -49%
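THP-1 cells pretreated 1 hr with compounds (up to 57.5 uM final), then stimulated with LPS (250 ng/mL final) plus ATP (1.25 mM final); secreted IL-1B measured by AlphaLISA after 16 hr, decreased signal indicating inhibition.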
Active calls of the source: *; i = inactive; ? = inconclusive; . = no result shown; ! = a repeat was not active; [ ] = dose if it differs, or a comment. The entries come from a sample that favours hits as a whole. Unless noted, the call rests on the fitted dose curve; in most records, active means well fitted curve in the direction sought with a large enough effect; inconclusive means small, poorly fitted or top-dose-only effect, or another doubt; inactive means no such curve, though single readings can be large; an effect the other way counts as inactive or inconclusive. Unless noted, on the % scale 0 is the no-effect control and ±100 the full control effect.

SMILES	ALOX12 inh	HT1080 IDH1KD tx	HT1080NT lethal	DT40 TDP1 CPT	DT40 TDP1 no CPT	IL-1B inflam inh
COc1cc2c(-c3cc4ccccc4o3)cc(=O)oc2cc1C	27%	.	.	.	.	.
COc1ccc(OCC(=O)NCc2ccc(Cl)cc2)cc1	-2%	-1%	0%	-5%	0%	3
CC1CCN(c2ccc(/C=C(\C#N)c3nn(-c4ccccc4)c(N)c3C#N)cc2[N+](=O)[O-])CC1	-14%	?	?	18µM*	8.2µM*	0
O=C1/C(=C/c2cccs2)SC(=S)N1CCC(=O)N1CCCCC1CCO (centres undefined)	?	-13%	-12%	?	?	-56*
CCOc1ccc(CCN2C(=S)N([C@@H](Cc3ccc(O)cc3)CN3CCC[C@@H]3CN3C(=S)NC[C@@H]3CC(C)C)C[C@@H]2CC(C)C)cc1	-53%	-23%	-17%	16µM*	21µM*	-59*
O=C(O)COc1ccc(/C=C2/SC(=S)N(Cc3ccccc3)C2=O)cc1	-60%	-13%	-5%	-3%	-4%	-5
COc1ccc(C(c2nnnn2-c2ccc(OC)cc2)N2CCN(C/C=C/c3ccccc3)CC2)cc1 (centres undefined)	-21%	?	?	?	?	-53*
O=[N+]([O-])c1ccc(C=NN2CCNC2=S)o1	?	-8%	0%	18µM*	21µM*	65
Cc1ccc(CNC(=O)CN2C(=O)CSc3c2c(C)nn3-c2ccccc2)cc1	-22%	.	.	-4%	0%	.
COc1cccc(OC)c1C(=O)Nc1c(NC2CCCCC2)c2ccccc2oc1=O	5%	.	.	.	.	.
CCC(C)(C(=O)NC1CCCC1)N(Cc1cccs1)C(=O)c1ccc2c(c1)OCO2 (centres undefined)	-3%	-13%	-2%	18µM*	21µM*	-14
Cc1ccc(NC(=O)Nc2ccccc2C(N)=O)cc1	-21%	21%	-1%	?	?	0
Clc1ccc2c(c1)C1CC2CCN1Cc1ccccc1 (centres undefined)	3%	6%	13%	-5%	-14%	29
C[C@@H]1CN([C@@H](C)CO)C(=O)c2cc(Br)cnc2O[C@@H]1CN(C)Cc1ccc(Oc2ccccc2)cc1	-11%	-18%	-14%	-1%	16µM*	-52*
C/C(=N\NC(N)=S)c1ccc(Cl)s1	?	-10%	0%	5.2µM*	4.6µM*	-79*
Cc1oc2cc3oc(=O)c(CCC(=O)NC4CC4)c(C)c3cc2c1C	1%	5%	17%	5.8µM*	9.2µM*	-15
COc1ccccc1C(=O)Nc1cc(-c2ccc(C)cc2)no1	?	-9%	-10%	?	13µM*!	?
S=C(NCc1ccco1)N1CCN(c2nc(-c3ccccc3)cs2)CC1	-3%	-15%	-2%	?	?	-73*
CCSc1nsc(NC(=O)Nc2ccccc2Cl)n1	0%	-18%	?	?	15µM*	-78*
CCOC(=O)c1sc2nc(C)nc(N3CCN(c4ncccn4)CC3)c2c1C	12%	-1%	7%	?	15µM*	-3
O=[N+]([O-])c1ccc(C=NNc2ccc(S(=O)(=O)O)cc2)cc1	?	6%	1%	-17%	-6%	0
COc1cccc(C(=O)N2CCOc3ccc(CN4CCc5ccccc5C4)cc3C2)c1	49%	.	.	.	.	.
CCOC(=O)Cn1c(-c2ccccc2)nc2ccccc2c1=O	-19%	6%	2%	-11%	3%	18
O=c1[nH]cccc1-c1nccc(C2(c3ccccc3Cl)CCNCC2)n1	19%	.	.	.	.	.
Cc1ccccc1-c1nn2c(COc3ccccc3)nnc2s1	6%	.	.	.	.	.
SMILES	ALOX12 inh	HT1080 IDH1KD tx	HT1080NT lethal	DT40 TDP1 CPT	DT40 TDP1 no CPT	IL-1B inflam inh
Cc1ccc(Nc2n[nH]nc2C(=O)Nc2ccc(C)c(Cl)c2)cc1	13%	.	.	.	.	.
Cc1sc(NC(=O)c2ccco2)c(C(c2ccc(F)cc2)N2CCN(C)CC2)c1C (centres undefined)	.	?	?	?	?	-71*
Cc1cc(C)cc(Nc2nc(-c3ccccc3F)no2)c1	28%	.	.	.	.	.
CCOC(=O)c1c2c(n(-c3ccc(OC)cc3)c1C)C(=O)C(=O)c1ccccc1-2	.	8.2µM*	15µM*	3.3µM*	2.1µM*	-2
Cc1cc(=S)n2ccccc2n1	20%	.	.	.	.	.
O=C(NCC1(COc2ccccc2)C[C@@H](O)[C@@H](O)C1)C1CCOCC1 (some centres undefined)	63%[176 µM]	.	.	.	.	.
Cc1cccnc1C(NC(=O)C1CCN(Cc2ccccc2)CC1)c1ccc(F)cc1 (centres undefined)	-2%	-28%	-37%	?	?	-15
O=C(c1ccccc1F)N1CCC2(CC1)N=C(c1ccccc1)NO2	42%	.	.	.	.	.
CCOc1ccc(-n2c(SCC(=O)NCc3ccco3)nnc2-c2c[nH]c3ccccc23)cc1	8%	-19%	0%	?	13µM*	-29
O=C(CCC1CCCC1)NCc1nnc2c(-c3nc(C4CC4)no3)cccn12	41%	.	.	.	.	.
CCOC(=O)c1cccc(NC(=O)CCn2cccc2)c1	0%	-2%	2%	-11%	-26%	-15
O=C([C@@H]1C[C@H](Oc2ccccc2)CN1C(=O)Cc1cccc(F)c1)N1CCOCC1	11%	.	.	.	.	.
Cc1nn(-c2ccc3ccccc3c2)c(=O)c2ccccc12	-2%	-18%	-4%	?	16µM*	44
CCOC(=O)/C(O)=C/c1ncc(C(F)(F)F)cc1Cl	-17%	8%	6%	23µM*	?	16
CC(C(=O)Nc1ccccc1)n1nc(-c2ccccc2)c2c(c1=O)CCCC2 (centres undefined)	-8%	.	.	.	.	.
COc1ccc(N2C(=O)C(CC(=O)Nc3ccc(F)cc3)N(CCC3=CCCCC3)C2=O)cc1 (centres undefined)	?	.	.	?	16µM*	.
Cc1cccc(N2CCN(C(=O)c3ccc4c(c3)N(C)C3CCCCCN3C4=O)CC2)c1 (centres undefined)	19%	.	.	.	.	.
Cc1cccc(C2(C(=O)C(C#N)C(=O)Nc3ccccc3F)CC2)c1 (centres undefined)	-3%	.	.	.	.	.
CC(C)CC(N)c1ccccc1 (centres undefined)	-7%	.	.	.	.	.
